Laboratory results published in PubChem BioAssay AID1645859 (Buhrlage Lab, Dana-Farber Cancer Institute and Novartis …, 2021).
The campaign covered roughly 47,000 compounds. About 95 (0.2%) were called active. Rule as the data show it: active = inhibition above about 30%; inactive = the rest. The sample as a whole holds a higher share of actives than the screen did.

These compounds were tested against Ubiquitin carboxyl-terminal hydrolase isozyme L1 (Homo sapiens) (UniProt P09936) (assay: blocks human UCHL1 ubiquitin-rhodamine cleavage (AID 1645859)). Conditions: purified UCHL1, Ub-rhodamine cleavage fluorescence; at 20 µM; hits give high values.
Chain of Ubiquitin carboxyl-terminal hydrolase isozyme L1 (Homo sapiens) (P09936 whole entry, looked up): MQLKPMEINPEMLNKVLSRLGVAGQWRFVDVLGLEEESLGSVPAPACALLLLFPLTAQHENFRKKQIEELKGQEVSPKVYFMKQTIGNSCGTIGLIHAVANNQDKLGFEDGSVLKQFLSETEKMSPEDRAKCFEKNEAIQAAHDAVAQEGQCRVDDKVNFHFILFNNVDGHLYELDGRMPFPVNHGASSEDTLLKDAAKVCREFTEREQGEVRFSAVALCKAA

inhibition, inactive:
COc1cc(OC)cc(-c2nnc(NC(=O)c3ccc([N+](=O)[O-])o3)o2)c1 1.67%
CNc1cncc(C2CCCN2S(=O)(=O)N2CCCC2)n1 (stereo not given) 1.24%
Cc1cc(-c2cncnc2-c2ccc(CNC(=O)Cc3cc(F)ccc3F)cc2)on1 2.52%
CCC(=O)c1c(-c2ccc(F)cc2)c2c3n(c(-c4ccc(Cl)c(Cl)c4)cn13)CCCC2 3.03%
CC1CCN(C(=O)Cn2c(=O)n(Cc3ccccc3)c(=O)c3cc(Cl)ccc32)CC1 3.62%
O=C1CN2CC(c3ccccc3S2(=O)=O)N1Cc1ccccc1 (stereo not given) -1.24%
COC(=O)CC[C@H]1CNC(=O)[C@@H]2[C@@H](CCN2C2CCCCC2)N1C 8.17%
CC(CC(=O)N1CCc2ccccc2C1)S(=O)(=O)c1ccc2c(c1)NC(=O)CCS2 (stereo not given) -1.85%
Cn1c(=O)c2c(-c3ccc(C(C)(C)C)cc3)n(-c3ccccc3Cl)cc2n(C)c1=O 3.67%
CC(C(=O)Nc1ccccc1F)C1CCN(C(=O)Nc2ccccc2)CC1 (stereo not given) 0.962%
O=C1CC2(C(=O)Nc3ccccc32)c2cnn(-c3ccccc3Cl)c2N1 (stereo not given) -0.024%
O=S(=O)(NC12CC3CC(CC(C3)C1)C2)c1ccc(S(=O)(=O)N2CCCCC2)cc1 -1.48%
COc1ccc(C(NC(=O)CN(C)Cc2ccc3c(c2)OCO3)c2ccccc2)cc1 (stereo not given) 6.51%
O=C(Nc1ccc(F)cc1)c1cc(CN2CCOCC2)on1 1.96%
O=C(O)C1CCCN1Cc1c(-c2cccs2)nc2ccccn12 (stereo not given) -7.21%
O=C(NC1CC1)c1nc(-c2ccc(-n3cccc3)cc2)no1 1.38%
C/C=C(\C)C(=O)O[C@@H]1C[C@@]2(C)CC[C@H](C(C)C)[C@@]2(O)CC[C@@]1(C)O -2.54%
O=C(COc1cccc2ccc(N3CCC(Cc4ccccc4)CC3)nc12)NCc1ccc(F)cc1 2.33%
O=C(CCc1c[nH]c2ccccc12)N1CCN(C(=O)C2CCCO2)CC1 (stereo not given) -0.0658%
COc1cc(C2CC(=O)Nc3cc4c(cc32)OCO4)ccc1O (stereo not given) -1.12%
COCC(=O)N1CCC(n2c(-c3ccccc3OC)nc3ccccc32)CC1 -2.92%
N#Cc1ccc(Oc2nc(-c3ccccc3)nnc2-c2ccccc2)cc1 -0.193%
O=C(C1CCN(c2nc3cccnc3s2)CC1)N1CCN(c2ncccn2)CC1 5.79%
COCCCn1c(C(=O)N2CCC(C)CC2)cc2c(=O)n3ccccc3nc21 -5.93%
CCc1cccc(NS(=O)(=O)c2ccc3c(c2)C(C)(C)C(=O)N3)c1 4.05%
CS(=O)(=O)N1CCn2c(nnc2-c2cncc(Br)c2)C1 1.7%
O=C(Nc1cccc(-c2cccc(F)c2)c1)C1CCN(Cc2cccc3c2OCO3)CC1 6.73%
COc1ccc(OC)c(NC(=O)[C@H]2C[C@H](C)N[C@]23C(=O)Nc2c(Cl)cc(C)cc23)c1 -6.13%
O=c1c2ccccc2c(-c2nc(-c3ccncc3)no2)cn1-c1ccc(F)cc1 3.33%
Cc1nc2ccccc2n(CC(=O)NCc2ccc(OC(C)C)cc2)c1=O -4.18%
Cc1cc(-c2noc(-c3cc4ccccc4oc3=O)n2)c2ccccc2n1 -0.979%
Cc1ccc(CNC(=O)CCCn2c(=O)c3sccc3n(CC(=O)OCc3ccccc3)c2=O)cc1 -0.426%
O=C(Cc1ccccc1)Nc1ccc(-c2nc3cnccc3o2)c(O)c1 0.256%
Cc1ccc(CS(=O)(=O)c2cn(CC(=O)NCc3cccnc3)c3ccccc23)cc1 1.32%
O=C(Cn1cnc2cc3c(cc21)OCCO3)NCCc1ccccc1 -0.00331%
COc1ccc(NC(=O)c2cccn3c(-c4ccc(F)cc4)nnc23)c(OC)c1 -7.15%
Cc1cc(N(C)C)nc(N2CCN(S(=O)(=O)c3ccc(-c4ccccc4)cc3)CC2)n1 1.74%
FC(F)(F)c1ccc(-c2nnc(SCCOc3ccccc3)o2)cc1 11.1%
COc1ccc(-n2ncc3c2NC(=O)CC32C(=O)N(CC(C)C)c3ccc(F)cc32)cc1 (stereo not given) 3.31%
Cn1c(CCN2CCCC2)nc2cc(NS(=O)(=O)c3ccccc3)ccc21 -2.94%
Cc1cc(F)ccc1NC(=O)c1cc(C2CC2)n2nccc2n1 1.97%
CCN1CCN(c2ncc(C(=O)Nc3ccc(F)cc3)c(C)n2)CC1 -0.515%
Cc1ncc(-c2ccncc2)c(C2CCN(C(=O)c3cnccn3)CC2)n1 0.226%
CC1(C)CC(=O)N(CC(=O)N2CCCCC2)c2ccccc2S1(=O)=O 0.351%
CCN1CCN(c2ccc(-c3nc(-c4cccc(F)c4)no3)cn2)CC1 -1.45%
Cc1nnc2ccc(-c3ccc(NC(=O)c4ccc(Br)o4)cc3)nn12 7.55%
O=C(CCc1nnc2ccc(N3CCCCC3)nn12)NCC1CCCO1 (stereo not given) -1.95%
CC(C)NC(=O)[C@H]1CCS(=O)(=O)[C@@H]2CN(Cc3ccccc3)C[C@H]12 3.58%
COCCC(=O)N1CCC2(C/C=C/Cc3ccccc3OCC(=O)NCCNC2=O)CC1 3.12%
COc1ccc(C(Nc2ccc(S(=O)(=O)NCC3CCCO3)cc2)C(=O)NCC2CCCO2)cc1 (stereo not given) 1.49%
Cc1nc2c(c(=O)[nH]1)C(c1ccc(OCc3ccccc3F)cc1)CC(=O)N2 (stereo not given) -1.23%
COC[C@H]1C[C@@H]2CN(S(=O)(=O)c3ccccc3OC)C(C)[C@H]1N2C (stereo not given in full) 0.608%
Cc1nc2ccccc2n1CC(O)c1ccccc1 (stereo not given) -0.449%
O=C(CCc1ccncc1)N(Cc1ccc2c(c1)OCO2)C1CCCCC1 -0.303%
O=C(c1noc2ccc(S(=O)(=O)N3CCCC3)cc12)N1CCCC1 0.984%
O=C(Cn1cc(SCc2cccc(F)c2)c2ccccc21)N1CCCCCC1 7.23%
O=C(Nc1ccc2c(c1)CCC2)N1CCc2c(nc(-c3ccccc3)[nH]c2=O)C1 -2.41%
CNC(=O)C1(C)CN(C(=O)c2ccc3ncccc3c2)CCO1 (stereo not given) -0.883%
Cc1ccccc1CN1C(=O)N(c2cccc(F)c2)c2ncccc2S1(=O)=O 3.52%
Cc1cc(C)c(NC(=O)CCN2C(=O)c3cccnc3Sc3ccccc32)c(C)c1 -0.793%
